Results from the supplement of paper PMC10849652.
About 7,900 targets were measured; listed, in parts, are those with a hit and a random draw of the rest. About 0.6% of all pairs of compound and target were hits. Unmarked numbers belong to inactive results.

Experiments:
Experiment in all cases: log2 fold change, soluble protein after heating vs DMSO (PISA); higher = thermal stabilisation; K562 cells, 10 uM, 30 min; active = over 0.2 and 3.5 SD of the protein, either way, in both replicates (recomputed)
saracatinib = compound: CN1CCN(CCOc2cc(OC3CCOCC3)c3c(Nc4c(Cl)ccc5c4OCO5)ncnc3c2)CC1 [saracatinib]
Summary of the method: (§1)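 K562 cells at 2×10^6 cells/mL were given 10 μM compound for 30 min. Aliquots then went through 3 min of heating across 48°C-58°C, were pooled, and were extracted in PBS with 0.5% NP-40 at 4°C, and the supernatant after 21,000xg for 90 min was quantified by TMTpro 16plex LC-MS/MS with channel sums equalised. Thermal stability relative to control samples, from duplicates, is given as log2 fold change.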

sotrastaurin = compound: CN1CCN(c2nc(C3=C(c4c[nH]c5ccccc45)C(=O)NC3=O)c3ccccc3n2)CC1 [sotrastaurin]
Summary of the method: as §1

alvocidib = compound: CN1CC[C@H](c2c(O)cc(O)c3c(=O)cc(-c4ccccc4Cl)oc23)[C@H](O)C1 [alvocidib]
Summary of the method: as §1

Tubastatin A = compound: CN1CCc2c(c3ccccc3n2Cc2ccc(C(=O)NO)cc2)C1 [Tubastatin A]
Summary of the method: as §1

[1] = compound: CNC(=O)C1=CC=CC=C1NC2=NC(=NC=C2Cl)NC3=C(C=C(C=C3)N4CCOCC4)OC
Summary of the method: as §1

defactinib = compound: CNC(=O)c1ccc(Nc2ncc(C(F)(F)F)c(NCc3nccnc3N(C)S(C)(=O)=O)n2)cc1 [defactinib]
Summary of the method: as §1

rucaparib = compound: CNCc1ccc(-c2[nH]c3cc(F)cc4c3c2CCNC4=O)cc1 [rucaparib]
Summary of the method: as §1

[2] = compound: CNc1nc(-c2ccc3c(N)n[nH]c3c2)cc(N2C[C@@H](C(=O)NC3CCCCC3)CC[C@H]2C)n1
Summary of the method: as §1

encorafenib = compound: COC(=O)N[C@@H](C)CNc1nccc(-c2cn(C(C)C)nc2-c2cc(Cl)cc(NS(C)(=O)=O)c2F)n1 [encorafenib]
Summary of the method: as §1

[3] = compound: COC(=O)[C@H](CCSC)NC(=O)C1=C(C=C(C=C1)NC[C@H](CS)N)C2=CC=CC=C2
Summary of the method: as §1

[4] = compound: COC1=CC=C(C=C1)CN2C=CC3=C2C=C(C=C3)C(=O)NO
Summary of the method: as §1

filanesib = compound: CON(C)C(=O)N1N=C(c2cc(F)ccc2F)S[C@@]1(CCCN)c1ccccc1 [filanesib]
Summary of the method: as §1

zotarolimus = compound: CO[C@H]1C[C@@H]2CC[C@@H](C)[C@@](O)(O2)C(=O)C(=O)N2CCCC[C@H]2C(=O)O[C@H]([C@H](C)C[C@@H]2CC[C@H](n3cnnn3)[C@H](OC)C2)CC(=O)[C@H](C)/C=C(\C)[C@@H](O)[C@@H](OC)C(=O)[C@H](C)C[C@H](C)/C=C/C=C/C=C/1C [zotarolimus]
Summary of the method: as §1

idasanutlin = compound: COc1cc(C(=O)O)ccc1NC(=O)[C@@H]1N[C@@H](CC(C)(C)C)[C@](C#N)(c2ccc(Cl)cc2F)[C@H]1c1cccc(Cl)c1F [idasanutlin]
Summary of the method: as §1

alisertib = compound: COc1cc(Nc2ncc3c(n2)-c2ccc(Cl)cc2C(c2c(F)cccc2OC)=NC3)ccc1C(=O)O [alisertib]
Summary of the method: as §1

[5] = compound: COc1cc2nc(-c3cc(F)ccc3O)nc(N[C@@H]3CNC[C@H]3C(C)(C)O)c2cc1OC
Summary of the method: as §1

gefitinib = compound: COc1cc2ncnc(Nc3ccc(F)c(Cl)c3)c2cc1OCCCN1CCOCC1 [gefitinib]
Summary of the method: as §1

[6] = compound: COc1cccc2cc(-c3nc([C@H]4CC[C@H](C(=O)O)CC4)n4ncnc(N)c34)[nH]c12
Summary of the method: as §1

lapatinib = compound: CS(=O)(=O)CCNCc1ccc(-c2ccc3ncnc(Nc4ccc(OCc5cccc(F)c5)c(Cl)c4)c3c2)o1 [lapatinib]
Summary of the method: as §1

pictilisib = compound: CS(=O)(=O)N1CCN(Cc2cc3nc(-c4cccc5[nH]ncc45)nc(N4CCOCC4)c3s2)CC1 [pictilisib]
Summary of the method: as §1

Target: EFL1 (UniProt Q7Z2Z2)
UniProt Q7Z2Z2, sequence (Q7Z2Z2 whole entry, looked up): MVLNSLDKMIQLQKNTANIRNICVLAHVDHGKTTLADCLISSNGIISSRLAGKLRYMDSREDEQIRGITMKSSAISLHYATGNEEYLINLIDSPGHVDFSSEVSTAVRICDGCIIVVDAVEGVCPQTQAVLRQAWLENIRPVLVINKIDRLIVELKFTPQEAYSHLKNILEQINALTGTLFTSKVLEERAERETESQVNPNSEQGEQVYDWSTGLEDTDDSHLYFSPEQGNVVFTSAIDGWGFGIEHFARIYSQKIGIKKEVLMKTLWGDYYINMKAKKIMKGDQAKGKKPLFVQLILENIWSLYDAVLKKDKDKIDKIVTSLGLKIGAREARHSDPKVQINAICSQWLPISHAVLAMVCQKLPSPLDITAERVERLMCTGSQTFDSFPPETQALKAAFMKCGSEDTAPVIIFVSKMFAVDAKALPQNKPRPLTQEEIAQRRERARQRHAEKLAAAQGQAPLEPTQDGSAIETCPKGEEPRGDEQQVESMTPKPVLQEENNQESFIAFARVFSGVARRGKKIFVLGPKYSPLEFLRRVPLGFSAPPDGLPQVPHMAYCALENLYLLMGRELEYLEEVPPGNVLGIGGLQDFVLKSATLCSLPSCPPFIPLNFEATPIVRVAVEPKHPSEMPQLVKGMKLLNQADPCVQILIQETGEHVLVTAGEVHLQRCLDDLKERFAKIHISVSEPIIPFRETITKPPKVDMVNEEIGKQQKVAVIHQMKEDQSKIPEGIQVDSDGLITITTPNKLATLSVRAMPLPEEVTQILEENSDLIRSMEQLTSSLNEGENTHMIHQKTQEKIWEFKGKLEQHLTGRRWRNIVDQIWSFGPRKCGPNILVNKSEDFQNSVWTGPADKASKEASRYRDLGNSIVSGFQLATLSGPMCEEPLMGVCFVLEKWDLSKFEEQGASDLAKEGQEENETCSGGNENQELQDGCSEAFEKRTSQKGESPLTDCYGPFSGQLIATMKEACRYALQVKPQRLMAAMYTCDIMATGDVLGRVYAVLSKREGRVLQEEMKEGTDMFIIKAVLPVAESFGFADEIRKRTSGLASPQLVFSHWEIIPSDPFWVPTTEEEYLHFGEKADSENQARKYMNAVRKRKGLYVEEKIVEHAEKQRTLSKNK
- log2 fold change (saracatinib): -0.036
- log2 fold change (sotrastaurin): -0.004
- log2 fold change (alvocidib): -0.038
- log2 fold change (Tubastatin A): -0.007
- log2 fold change [1]: -0.014
- log2 fold change (defactinib): -0.022
- log2 fold change (rucaparib): 0.015
- log2 fold change [2]: 0.019
- log2 fold change (encorafenib): 0.033
- log2 fold change [3]: -0.014
- log2 fold change [4]: -0.021
- log2 fold change (filanesib): -0.069
- log2 fold change (zotarolimus): 0.022
- log2 fold change (idasanutlin): -0.071
- log2 fold change (alisertib): -0.013
- log2 fold change [5]: 0.042
- log2 fold change (gefitinib): 0.019
- log2 fold change [6]: 0.033
- log2 fold change (lapatinib): -0.034
- log2 fold change (pictilisib): -0.016

Target: DYNC1I2 isoform 5 (UniProt Q13409)
UniProt Q13409, sequence (Q13409 whole entry, looked up): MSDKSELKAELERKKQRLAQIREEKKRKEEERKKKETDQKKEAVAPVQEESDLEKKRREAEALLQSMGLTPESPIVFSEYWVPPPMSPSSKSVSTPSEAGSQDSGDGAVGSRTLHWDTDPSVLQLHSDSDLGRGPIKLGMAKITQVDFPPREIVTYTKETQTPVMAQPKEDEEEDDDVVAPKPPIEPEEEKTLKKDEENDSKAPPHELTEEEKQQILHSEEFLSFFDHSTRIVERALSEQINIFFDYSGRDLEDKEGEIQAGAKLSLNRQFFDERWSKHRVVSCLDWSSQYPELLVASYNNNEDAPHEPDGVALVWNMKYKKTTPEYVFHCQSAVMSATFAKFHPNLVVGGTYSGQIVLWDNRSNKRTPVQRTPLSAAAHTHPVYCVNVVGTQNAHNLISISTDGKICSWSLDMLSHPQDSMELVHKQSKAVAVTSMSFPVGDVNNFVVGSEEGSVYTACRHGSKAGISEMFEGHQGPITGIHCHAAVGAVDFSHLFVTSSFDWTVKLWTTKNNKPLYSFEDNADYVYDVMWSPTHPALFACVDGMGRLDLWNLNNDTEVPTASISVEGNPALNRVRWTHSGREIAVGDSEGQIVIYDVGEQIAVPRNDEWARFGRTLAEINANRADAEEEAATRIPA
- log2 fold change (saracatinib): 0.012
- log2 fold change (sotrastaurin): 0.021
- log2 fold change (alvocidib): -0.033
- log2 fold change (Tubastatin A): 0.003
- log2 fold change [1]: 0.012
- log2 fold change (defactinib): 0.001
- log2 fold change (rucaparib): -0.006
- log2 fold change [2]: -0.005
- log2 fold change (encorafenib): -0.014
- log2 fold change [3]: 0.028
- log2 fold change [4]: 0.012
- log2 fold change (filanesib): 0.003
- log2 fold change (zotarolimus): 0.025
- log2 fold change (idasanutlin): 0.025
- log2 fold change (alisertib): -0.051
- log2 fold change [5]: 0
- log2 fold change (gefitinib): -0.003
- log2 fold change [6]: 0.004
- log2 fold change (lapatinib): 0.021
- log2 fold change (pictilisib): 0.035

Target: CWC27 (UniProt Q6UX04)
UniProt Q6UX04, sequence (Q6UX04 whole entry, looked up): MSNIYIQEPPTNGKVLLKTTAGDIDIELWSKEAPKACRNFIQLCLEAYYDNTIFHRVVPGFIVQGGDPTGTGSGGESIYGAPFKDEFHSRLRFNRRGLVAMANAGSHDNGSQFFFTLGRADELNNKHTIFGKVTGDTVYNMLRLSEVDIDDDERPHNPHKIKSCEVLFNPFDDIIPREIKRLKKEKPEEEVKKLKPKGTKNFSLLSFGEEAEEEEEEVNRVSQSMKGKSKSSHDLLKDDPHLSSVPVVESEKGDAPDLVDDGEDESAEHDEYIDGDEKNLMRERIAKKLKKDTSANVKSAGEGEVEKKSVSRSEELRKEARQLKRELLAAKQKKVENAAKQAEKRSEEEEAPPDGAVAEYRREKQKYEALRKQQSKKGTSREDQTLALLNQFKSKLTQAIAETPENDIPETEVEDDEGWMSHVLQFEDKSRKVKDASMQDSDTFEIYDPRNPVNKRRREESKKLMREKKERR
- log2 fold change (saracatinib): 0.01
- log2 fold change (sotrastaurin): -0.093
- log2 fold change (alvocidib): 0.011
- log2 fold change (Tubastatin A): 0.012
- log2 fold change [1]: 0.022
- log2 fold change (defactinib): -0.139
- log2 fold change (rucaparib): -0.001
- log2 fold change [2]: -0.064
- log2 fold change (encorafenib): 0.068
- log2 fold change [3]: -0.04
- log2 fold change [4]: 0.047
- log2 fold change (filanesib): -0.017
- log2 fold change (zotarolimus): -0.068
- log2 fold change (idasanutlin): 0.014
- log2 fold change (alisertib): -0.043
- log2 fold change [5]: 0.061
- log2 fold change (gefitinib): 0.021
- log2 fold change [6]: -0.046
- log2 fold change (lapatinib): -0.004
- log2 fold change (pictilisib): -0.036

Target: EFCAB14 (UniProt O75071)
UniProt O75071, sequence (O75071 whole entry, looked up): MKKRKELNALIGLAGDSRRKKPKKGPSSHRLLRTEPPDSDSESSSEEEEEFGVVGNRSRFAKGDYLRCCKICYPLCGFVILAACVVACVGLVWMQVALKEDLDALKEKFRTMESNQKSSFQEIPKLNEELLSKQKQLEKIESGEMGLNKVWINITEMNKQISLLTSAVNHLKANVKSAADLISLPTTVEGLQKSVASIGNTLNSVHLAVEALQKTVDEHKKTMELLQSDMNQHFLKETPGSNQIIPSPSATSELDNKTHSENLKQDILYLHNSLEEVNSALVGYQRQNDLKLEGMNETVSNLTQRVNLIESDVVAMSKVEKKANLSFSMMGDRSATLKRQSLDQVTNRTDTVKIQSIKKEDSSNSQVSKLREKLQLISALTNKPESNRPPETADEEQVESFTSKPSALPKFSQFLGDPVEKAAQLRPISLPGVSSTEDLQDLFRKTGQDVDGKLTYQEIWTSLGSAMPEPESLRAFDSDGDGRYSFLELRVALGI
- log2 fold change (saracatinib): -0.164
- log2 fold change (sotrastaurin): 0.083
- log2 fold change (alvocidib): 0.016
- log2 fold change (Tubastatin A): -0.029
- log2 fold change [1]: -0.03
- log2 fold change (defactinib): 0.093
- log2 fold change (rucaparib): -0.059
- log2 fold change [2]: 0.031
- log2 fold change (encorafenib): 0.044
- log2 fold change [3]: -0.086
- log2 fold change [4]: 0.139
- log2 fold change (filanesib): -0.018
- log2 fold change (zotarolimus): 0.147
- log2 fold change (idasanutlin): 0.027
- log2 fold change (alisertib): 0.043
- log2 fold change [5]: -0.014
- log2 fold change (gefitinib): 0.04
- log2 fold change [6]: -0.04
- log2 fold change (lapatinib): 0.021
- log2 fold change (pictilisib): 0.06

Target: DPH5 isoform 5 (UniProt Q9H2P9)
UniProt Q9H2P9, sequence (Q9H2P9 whole entry, looked up): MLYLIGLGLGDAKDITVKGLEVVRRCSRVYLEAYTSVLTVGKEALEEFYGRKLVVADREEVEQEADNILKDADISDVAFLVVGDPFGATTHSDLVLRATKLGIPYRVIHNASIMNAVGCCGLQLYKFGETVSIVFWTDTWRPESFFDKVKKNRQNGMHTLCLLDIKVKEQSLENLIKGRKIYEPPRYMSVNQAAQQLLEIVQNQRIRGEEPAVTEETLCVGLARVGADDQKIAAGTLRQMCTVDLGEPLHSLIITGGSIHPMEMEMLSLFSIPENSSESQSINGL
- log2 fold change (saracatinib): -0.007
- log2 fold change (sotrastaurin): -0.017
- log2 fold change (alvocidib): -0.064
- log2 fold change (Tubastatin A): -0.022
- log2 fold change [1]: 0.07
- log2 fold change (defactinib): 0
- log2 fold change (rucaparib): -0.061
- log2 fold change [2]: 0
- log2 fold change (encorafenib): 0.025
- log2 fold change [3]: 0.004
- log2 fold change [4]: -0.01
- log2 fold change (filanesib): -0.024
- log2 fold change (zotarolimus): -0.002
- log2 fold change (idasanutlin): -0.049
- log2 fold change (alisertib): -0.037
- log2 fold change [5]: -0.071
- log2 fold change (gefitinib): 0.017
- log2 fold change [6]: 0.046
- log2 fold change (lapatinib): 0.043
- log2 fold change (pictilisib): -0.006

Target: CUX1 isoform 2 (UniProt Q13948)
UniProt Q13948, sequence (Q13948 whole entry, looked up): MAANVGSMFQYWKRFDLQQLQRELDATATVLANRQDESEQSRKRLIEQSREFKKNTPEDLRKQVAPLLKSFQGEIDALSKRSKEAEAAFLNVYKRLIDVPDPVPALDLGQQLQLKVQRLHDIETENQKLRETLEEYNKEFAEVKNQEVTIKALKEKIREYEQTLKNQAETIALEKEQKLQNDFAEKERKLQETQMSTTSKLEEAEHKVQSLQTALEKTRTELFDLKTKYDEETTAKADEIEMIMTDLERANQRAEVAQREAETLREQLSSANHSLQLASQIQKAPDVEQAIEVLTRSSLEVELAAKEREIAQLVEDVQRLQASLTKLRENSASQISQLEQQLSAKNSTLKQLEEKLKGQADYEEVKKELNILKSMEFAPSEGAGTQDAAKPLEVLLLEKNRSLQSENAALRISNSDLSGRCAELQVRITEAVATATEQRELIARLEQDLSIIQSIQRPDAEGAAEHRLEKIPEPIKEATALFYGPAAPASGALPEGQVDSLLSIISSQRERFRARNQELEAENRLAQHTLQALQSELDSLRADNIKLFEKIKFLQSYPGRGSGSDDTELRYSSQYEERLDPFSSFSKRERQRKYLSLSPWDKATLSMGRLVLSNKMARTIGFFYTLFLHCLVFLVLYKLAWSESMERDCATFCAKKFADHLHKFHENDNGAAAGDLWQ
- log2 fold change (saracatinib): -0.065
- log2 fold change (sotrastaurin): -0.012
- log2 fold change (alvocidib): -0.07
- log2 fold change (Tubastatin A): 0.006
- log2 fold change [1]: 0.03
- log2 fold change (defactinib): -0.049
- log2 fold change (rucaparib): 0.061
- log2 fold change [2]: 0.048
- log2 fold change (encorafenib): 0.056
- log2 fold change [3]: -0.062
- log2 fold change [4]: -0.095
- log2 fold change (filanesib): 0.077
- log2 fold change (zotarolimus): -0.007
- log2 fold change (idasanutlin): -0.043
- log2 fold change (alisertib): 0.012
- log2 fold change [5]: -0.062
- log2 fold change (gefitinib): -0.029
- log2 fold change [6]: 0.074
- log2 fold change (lapatinib): 0.009
- log2 fold change (pictilisib): 0.018

Target: CYFIP1 (UniProt Q7L576)
- log2 fold change (saracatinib): -0.023
- log2 fold change (sotrastaurin): -0.026
- log2 fold change (alvocidib): -0.038
- log2 fold change (Tubastatin A): 0.006
- log2 fold change [1]: -0.001
- log2 fold change (defactinib): -0.049
- log2 fold change (rucaparib): 0.025
- log2 fold change [2]: 0
- log2 fold change (encorafenib): -0.005
- log2 fold change [3]: -0.013
- log2 fold change [4]: 0.053
- log2 fold change (filanesib): -0.027
- log2 fold change (zotarolimus): 0.039
- log2 fold change (idasanutlin): -0.028
- log2 fold change (alisertib): 0.061
- log2 fold change [5]: -0.004
- log2 fold change (gefitinib): 0.008
- log2 fold change [6]: 0.013
- log2 fold change (lapatinib): 0.023
- log2 fold change (pictilisib): 0.097

Target: EDEM2 (UniProt Q9BV94)
UniProt Q9BV94, sequence (Q9BV94 whole entry, looked up): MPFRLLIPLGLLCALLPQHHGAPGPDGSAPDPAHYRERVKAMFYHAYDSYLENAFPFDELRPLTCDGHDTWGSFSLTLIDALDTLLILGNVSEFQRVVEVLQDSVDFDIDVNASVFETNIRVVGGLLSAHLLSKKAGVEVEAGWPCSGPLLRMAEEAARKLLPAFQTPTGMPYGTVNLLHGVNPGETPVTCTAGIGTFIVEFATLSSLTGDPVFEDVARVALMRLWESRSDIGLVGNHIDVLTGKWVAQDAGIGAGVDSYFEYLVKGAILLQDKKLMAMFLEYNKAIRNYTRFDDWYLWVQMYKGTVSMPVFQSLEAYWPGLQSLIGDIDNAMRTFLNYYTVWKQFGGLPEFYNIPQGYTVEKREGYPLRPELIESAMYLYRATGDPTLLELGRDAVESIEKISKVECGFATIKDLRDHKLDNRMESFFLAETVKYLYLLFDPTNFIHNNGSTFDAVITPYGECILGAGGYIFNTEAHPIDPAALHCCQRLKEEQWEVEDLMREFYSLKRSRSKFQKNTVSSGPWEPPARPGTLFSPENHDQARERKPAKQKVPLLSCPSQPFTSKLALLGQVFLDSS
- log2 fold change (saracatinib): -0.23
- log2 fold change (sotrastaurin): -0.05
- log2 fold change (alvocidib): -0.028
- log2 fold change (Tubastatin A): 0.022
- log2 fold change [1]: -0.016
- log2 fold change (defactinib): 0.036
- log2 fold change [2]: 0.079
- log2 fold change [3]: 0.105
- log2 fold change [4]: -0.149
- log2 fold change (filanesib): -0.03
- log2 fold change (zotarolimus): 0.022
- log2 fold change (idasanutlin): -0.154
- log2 fold change (alisertib): -0.441 (active)
- log2 fold change [5]: 0.028
- log2 fold change (gefitinib): 0.033
- log2 fold change [6]: 0.205
- log2 fold change (lapatinib): -0.064
- log2 fold change (pictilisib): 0.09

Target: FAM241A (UniProt Q8N8J7)
UniProt Q8N8J7, sequence (Q8N8J7 whole entry, looked up): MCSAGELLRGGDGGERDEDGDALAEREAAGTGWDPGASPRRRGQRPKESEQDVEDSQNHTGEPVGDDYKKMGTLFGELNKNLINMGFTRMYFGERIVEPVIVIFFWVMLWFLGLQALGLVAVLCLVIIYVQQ
- log2 fold change (saracatinib): -0.012
- log2 fold change (sotrastaurin): -0.632 (active)
- log2 fold change (alvocidib): -0.046
- log2 fold change (Tubastatin A): -0.035
- log2 fold change [1]: 0.042
- log2 fold change (defactinib): 0.013
- log2 fold change (rucaparib): 0.006
- log2 fold change [2]: -0.003
- log2 fold change (encorafenib): -0.009
- log2 fold change [3]: 0.03
- log2 fold change [4]: 0.226
- log2 fold change (filanesib): -0.828 (active)
- log2 fold change (zotarolimus): -0.045
- log2 fold change (idasanutlin): 0.018
- log2 fold change (alisertib): -0.038
- log2 fold change [5]: 0.042
- log2 fold change (gefitinib): 0.044
- log2 fold change [6]: -0.006
- log2 fold change (lapatinib): -0.038
- log2 fold change (pictilisib): 0
